Reference: PubChem BioAssay AID1159580 (chemical genetic matrix, 2015)
Where “and” joins values, the source holds several entries; their conditions need not be identical. Equal values may be shown once. Among all 5,500 compounds or so, about 2,000 (36%) were called active. Inconclusive results (about 18%) are left out. Rule as the data show it: active = normalized growth mostly below about 0.91 (no sharp cut-off); inconclusive = no clear call, values can overlap the other calls; inactive = mostly above about 0.92. This is one part of the list. A structure can be active in one record and inactive in another.

Assay: chemical genetic growth profiling, strain panel (AID 1159580);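 also: tested at 20 µM; growth read once vehicle control cultures reached saturation at 30 °C; 1 = growth at the plate median or of vehicle wells; lower values mean less growth of the strain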
Conditions: growth OD

Measured: normalized growth

CCN(CC)C(=S)SSC(=S)N(CC)CC
active: S. cerevisiae deletion strains, locus YKL009W, strain mrt4, stronger effect = lower value 0.606 | S. cerevisiae deletion strains, locus YKL068W, stronger effect = lower value 0.0556 | S. cerevisiae deletion strains, locus YKL085W, strain MDH1 (second series), stronger effect = lower value 0.0512 | S. cerevisiae deletion strains, locus YKL085W, strain MDH1, stronger effect = lower value 0.0512 | S. cerevisiae deletion strains, locus YKL160W, strain elf1, stronger effect = lower value 0.0678 | S. cerevisiae deletion strains, locus YKL190W, strain CNB1, stronger effect = lower value 0.0509 | S. cerevisiae deletion strains, locus YKR001C, strain vps1, stronger effect = lower value 0.0705 | S. cerevisiae deletion strains, locus YKR026C, strain gcn3, stronger effect = lower value 0.0628 | S. cerevisiae deletion strains, locus YKR091W, strain srl3, stronger effect = lower value 0.0583 | S. cerevisiae deletion strains, locus YLL001W, strain dnm1, stronger effect = lower value 0.0613 | S. cerevisiae deletion strains, locus YLL026W, stronger effect = lower value 0.0601 | S. cerevisiae deletion strains, locus YLL041C, strain sdh2, stronger effect = lower value 0.0577 | S. cerevisiae deletion strains, locus YLR027C, strain aat2, stronger effect = lower value 0.0572 | S. cerevisiae deletion strains, locus YLR039C, strain RIC1, stronger effect = lower value 0.0861 | S. cerevisiae deletion strains, locus YLR058C, strain SHM2, stronger effect = lower value 0.0583 | S. cerevisiae deletion strains, locus YLR102C, strain apc9, stronger effect = lower value 0.0612 | S. cerevisiae deletion strains, locus YLR113W, strain HOG1, stronger effect = lower value 0.133 | S. cerevisiae deletion strains, locus YLR221C, strain rsa3, stronger effect = lower value 0.0619 | S. cerevisiae deletion strains, locus YLR258W, strain gsy2, stronger effect = lower value 0.0609 | S. cerevisiae deletion strains, locus YLR262C, strain YPT6 (second series), stronger effect = lower value 0.0822 | S. cerevisiae deletion strains, locus YLR262C, strain YPT6, stronger effect = lower value 0.109 | S. cerevisiae deletion strains, locus YLR268W, strain sec22, stronger effect = lower value 0.061 | S. cerevisiae deletion strains, locus YLR320W, strain mms22, stronger effect = lower value 0.087 | S. cerevisiae deletion strains, locus YLR330W, strain CHS5, stronger effect = lower value 0.0617 | S. cerevisiae deletion strains, locus YLR342W, strain FKS1 (second series), stronger effect = lower value 0.0677 | S. cerevisiae deletion strains, locus YLR342W, strain FKS1, stronger effect = lower value 0.0645 | S. cerevisiae deletion strains, locus YLR357W, strain rsc2, stronger effect = lower value 0.119 | S. cerevisiae deletion strains, locus YLR370C, strain arc18, stronger effect = lower value 0.0622 | S. cerevisiae deletion strains, locus YLR371W, strain rom2, stronger effect = lower value 0.0655 | S. cerevisiae deletion strains, locus YLR384C, strain iki3, stronger effect = lower value 0.0605 | S. cerevisiae deletion strains, locus YLR418C, strain cdc73, stronger effect = lower value 0.0926 | S. cerevisiae deletion strains, locus YML016C, strain PPZ1, stronger effect = lower value 0.052 | S. cerevisiae deletion strains, locus YML032C, strain rad52, stronger effect = lower value 0.263 | S. cerevisiae deletion strains, locus YML120C, strain ndi1, stronger effect = lower value 0.0591 | S. cerevisiae deletion strains, locus YML124C, strain tub3, stronger effect = lower value 0.0572 | S. cerevisiae deletion strains, locus YMR058W, strain fet3, stronger effect = lower value 0.0624 | S. cerevisiae deletion strains, locus YMR078C, strain ctf18, stronger effect = lower value 0.073 | S. cerevisiae deletion strains, locus YMR125W, strain sto1, stronger effect = lower value 0.0735 | S. cerevisiae deletion strains, locus YMR129W, stronger effect = lower value 0.0588 | S. cerevisiae deletion strains, locus YMR205C, strain PFK2, stronger effect = lower value 0.088 | S. cerevisiae deletion strains, locus YMR223W, strain ubp8, stronger effect = lower value 0.0608 | S. cerevisiae deletion strains, locus YMR231W, strain pep5, stronger effect = lower value 0.0654 | S. cerevisiae deletion strains, locus YMR263W, strain SAP30, stronger effect = lower value 0.0587 | S. cerevisiae deletion strains, locus YMR307W, strain GAS1, stronger effect = lower value 0.0974 | S. cerevisiae deletion strains, locus YNL067W, strain RPL9B, stronger effect = lower value 0.0505 | S. cerevisiae deletion strains, locus YNL071W, strain lat1, stronger effect = lower value 0.0618 | S. cerevisiae deletion strains, locus YNL128W, strain TEP1, stronger effect = lower value 0.0626 and 0.0798 | S. cerevisiae deletion strains, locus YNL153C, strain GIM3, stronger effect = lower value 0.0777 | S. cerevisiae deletion strains, locus YNL175C, strain NOP13, stronger effect = lower value 0.342 | S. cerevisiae deletion strains, locus YNL183C, strain NPR1, stronger effect = lower value -0.00035 | S. cerevisiae deletion strains, locus YNL197C, strain WHI3, stronger effect = lower value 0.0658 | S. cerevisiae deletion strains, locus YNL209W, strain ssb2, stronger effect = lower value 0.06 | S. cerevisiae deletion strains, locus YNL224C, strain SQS1, stronger effect = lower value 0.179 | S. cerevisiae deletion strains, locus YNL233W, strain BNI4, stronger effect = lower value 0.0544 | S. cerevisiae deletion strains, locus YNL248C, strain rpa49, stronger effect = lower value 0.0771 | S. cerevisiae deletion strains, locus YNL250W, strain rad50, stronger effect = lower value 0.0637 | S. cerevisiae deletion strains, locus YNL271C, strain bni1, stronger effect = lower value 0.0645 | S. cerevisiae deletion strains, locus YNL298W, strain CLA4, stronger effect = lower value 0.0615 | S. cerevisiae deletion strains, locus YNL307C, strain MCK1, stronger effect = lower value 0.0703 | S. cerevisiae deletion strains, locus YNL322C, strain KRE1 (second series), stronger effect = lower value 0.0666 | S. cerevisiae deletion strains, locus YNR049C, strain mso1, stronger effect = lower value 0.0606 | S. cerevisiae deletion strains, locus YNR052C, strain pop2, stronger effect = lower value 0.138 | S. cerevisiae deletion strains, locus YOL006C, strain TOP1, stronger effect = lower value 0.104 | S. cerevisiae deletion strains, locus YOL012C, strain htz1 0.179 | S. cerevisiae deletion strains, locus YOR001W, strain rrp6, stronger effect = lower value 0.0666 | S. cerevisiae deletion strains, locus YOR061W, strain CKA2, stronger effect = lower value 0.0499 | S. cerevisiae deletion strains, locus YOR069W, strain VPS5, stronger effect = lower value 0.0518 | S. cerevisiae deletion strains, locus YOR070C, strain gyp1, stronger effect = lower value 0.0741 | S. cerevisiae deletion strains, locus YOR080W, strain dia2, stronger effect = lower value 0.0684 | S. cerevisiae deletion strains, locus YOR083W, strain WHI5 (second series), stronger effect = lower value 0.0704 | S. cerevisiae deletion strains, locus YOR083W, strain WHI5, stronger effect = lower value 0.0659 | S. cerevisiae deletion strains, locus YOR106W, strain vam3, stronger effect = lower value 0.0652 | S. cerevisiae deletion strains, locus YOR136W, strain idh2, stronger effect = lower value 0.0727 | S. cerevisiae deletion strains, locus YOR144C, strain elg1, stronger effect = lower value 0.803 | S. cerevisiae deletion strains, locus YOR184W, strain ser1, stronger effect = lower value 0.0638 | S. cerevisiae deletion strains, locus YOR231W, strain MKK1, stronger effect = lower value 0.117 | S. cerevisiae deletion strains, locus YOR265W, strain rbl2, stronger effect = lower value 0.0575 | S. cerevisiae deletion strains, locus YOR270C, strain vph1, stronger effect = lower value 0.0967 | S. cerevisiae deletion strains, locus YOR290C, strain snf2, stronger effect = lower value 0.627 | S. cerevisiae deletion strains, locus YOR316C, strain cot1, stronger effect = lower value 0.0596 | S. cerevisiae deletion strains, locus YPL051W, strain arl3, stronger effect = lower value 0.0672 | S. cerevisiae deletion strains, locus YPL055C, strain LGE1, stronger effect = lower value 0.0641 | S. cerevisiae deletion strains, locus YPL078C, strain atp4, stronger effect = lower value 0.0676 | S. cerevisiae deletion strains, locus YPL106C, strain sse1, stronger effect = lower value 0.103 | S. cerevisiae deletion strains, locus YPL240C, strain hsp82, stronger effect = lower value 0.0557 | S. cerevisiae deletion strains, locus YPL256C, strain CLN2, stronger effect = lower value 0.13 | S. cerevisiae deletion strains, locus YPR119W, strain clb2, stronger effect = lower value 0.0619 | S. cerevisiae deletion strains, locus YPR141C, strain kar3, stronger effect = lower value 0.0641 | S. cerevisiae deletion strains, locus YPR163C, strain tif3, stronger effect = lower value 0.0693 | S. cerevisiae deletion strains, locus YPR167C, strain met16, stronger effect = lower value 0.0622 | S. cerevisiae deletion strains, strain wtn01, stronger effect = lower value 0.0586 | S. cerevisiae strains, strain wild type, stronger effect = lower value 0.05
0.0502 (active) and 0.997 (inactive): S. cerevisiae deletion strains, locus YNL322C, strain KRE1, stronger effect = lower value
0.0635 (active) and 0.949 (inactive): S. cerevisiae deletion strains, locus YJR075W, strain HOC1, stronger effect = lower value
0.0528 (active) and 0.999 (inactive): S. cerevisiae deletion strains, locus YPL241C, strain CIN2, stronger effect = lower value
inactive: S. cerevisiae deletion strains, locus YOL147C, strain pex11, stronger effect = lower value 0.946
